Results: PubChem BioAssay (NCATS)
Inconclusive results are not listed. The source made the active and inactive calls. Unless noted, the call rests on the fitted dose curve; in most records, active means well fitted curve in the direction sought with a large enough effect; inconclusive means small, poorly fitted or top-dose-only effect, or another doubt; inactive means no such curve, though single readings can be large; an effect the other way counts as inactive or inconclusive.

Legend:
[1] = molecular target: Glucocorticoid receptor (Homo sapiens) (UniProt P04150); assay: qHTS assay for small molecule agonists of glucocorticoid receptor signaling (AID 588532; active means well fitted curve in the direction sought with a large enough effect in the signal ratio, with a control signal flat; the % refers to the signal ratio;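 further: 100% = dexamethasone at 0.1 µM and 0% = DMSO only wells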); conditions: HeLa MMTV-bla, beta-lactamase ratio, agonist, 18 h; stronger effect = higher value; percent of dexamethasone control, DMSO zero
Chain of Glucocorticoid receptor (Homo sapiens) (P04150 whole entry, looked up): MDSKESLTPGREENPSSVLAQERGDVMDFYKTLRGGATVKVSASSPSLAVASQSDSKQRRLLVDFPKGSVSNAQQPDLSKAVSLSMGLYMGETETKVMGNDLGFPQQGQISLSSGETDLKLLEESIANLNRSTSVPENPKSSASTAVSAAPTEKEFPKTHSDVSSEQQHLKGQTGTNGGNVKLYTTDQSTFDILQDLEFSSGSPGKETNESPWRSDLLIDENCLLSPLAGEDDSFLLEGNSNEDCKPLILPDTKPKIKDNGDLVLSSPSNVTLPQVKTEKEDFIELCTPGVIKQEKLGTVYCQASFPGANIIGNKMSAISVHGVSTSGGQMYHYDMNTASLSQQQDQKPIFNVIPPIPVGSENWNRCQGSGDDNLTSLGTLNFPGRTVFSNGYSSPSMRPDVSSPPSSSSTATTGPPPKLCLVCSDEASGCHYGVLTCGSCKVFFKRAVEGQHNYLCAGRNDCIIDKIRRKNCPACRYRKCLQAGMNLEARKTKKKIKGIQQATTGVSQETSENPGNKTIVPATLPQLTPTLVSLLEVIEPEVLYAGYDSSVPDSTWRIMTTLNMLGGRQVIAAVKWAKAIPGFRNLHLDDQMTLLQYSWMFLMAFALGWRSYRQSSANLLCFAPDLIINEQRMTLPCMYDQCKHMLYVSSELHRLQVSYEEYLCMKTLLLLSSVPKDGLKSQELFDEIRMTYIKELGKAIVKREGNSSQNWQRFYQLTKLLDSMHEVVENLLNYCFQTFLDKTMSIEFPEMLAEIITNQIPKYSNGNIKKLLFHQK
Summary of the method: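 MMTV-bla HeLa, beta-lactamase reporter; medium with 1% charcoal/dextran-stripped FBS; cpds up to 92 uM, 18 h, 37 C; CCF4 readout 460/530 nm; Hill fit → EC50, efficacy vs 0.1 uM dexamethasone = 100%.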

[2] = qHTS assay for small molecule antagonists of peroxisome proliferator-activated receptor delta signaling (AID 588535); conditions: HEK293T PPARd-UAS-bla, beta-lactamase FRET ratio, 18 h; 460 nm channel;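 further: cells co-treated with a PPAR-delta agonist as stimulator during compound exposure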
Summary of the method: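 GeneBLAzer PPAR-delta-UAS-bla HEK293T cells in medium with 2% charcoal/dextran FBS were preincubated 5 hrs at 37 C, then given compounds, incubated 18 hrs at 37 C, and read by CCF4 beta-lactamase fluorescence; IC50 from Hill fits.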

[3] = molecular target: Peroxisome proliferator-activated receptor gamma (Homo sapiens) (UniProt P37231); assay: qHTS assay for small molecule agonists of peroxisome proliferator-activated receptor gamma signaling (AID 588536; active means well fitted curve in the direction sought with a large enough effect in the signal ratio, with a control signal flat, not every such curve was filed as active; the % refers to the signal ratio;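 further: 0% = DMSO basal wells and 100% = rosiglitazone at 2 µM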); conditions: HEK293 PPARg-UAS-bla, beta-lactamase ratio, 16 h, percent of rosiglitazone response, DMSO as zero; series mostly up to 76.7 µM
Chain of Peroxisome proliferator-activated receptor gamma (Homo sapiens) (P37231 whole entry, looked up): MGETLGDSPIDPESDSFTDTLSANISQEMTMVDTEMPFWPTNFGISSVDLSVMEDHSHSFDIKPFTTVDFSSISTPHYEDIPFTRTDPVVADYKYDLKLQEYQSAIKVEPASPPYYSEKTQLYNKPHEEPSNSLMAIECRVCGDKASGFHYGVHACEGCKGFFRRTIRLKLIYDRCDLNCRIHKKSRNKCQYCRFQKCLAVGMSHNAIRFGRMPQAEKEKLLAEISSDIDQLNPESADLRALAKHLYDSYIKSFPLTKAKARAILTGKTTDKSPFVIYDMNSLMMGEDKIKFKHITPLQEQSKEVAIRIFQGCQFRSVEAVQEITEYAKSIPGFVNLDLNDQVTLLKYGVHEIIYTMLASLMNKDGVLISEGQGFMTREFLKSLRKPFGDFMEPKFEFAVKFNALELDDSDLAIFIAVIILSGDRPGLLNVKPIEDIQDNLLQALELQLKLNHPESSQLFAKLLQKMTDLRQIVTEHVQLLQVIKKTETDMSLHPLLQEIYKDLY
Summary of the method: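 Ratiometric blue/green fluorescence (405 nm excitation; 460 and 530 nm emission) from CCF4-loaded HEK293 reporter cells serves as signal. Exposure to test compounds lasts 16 h at 37 C in medium containing 1% charcoal/dextran-treated serum.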

[4] = molecular target: Peroxisome proliferator-activated receptor gamma (Homo sapiens) (UniProt P37231); assay: qHTS assay for small molecule antagonists of peroxisome proliferator-activated receptor gamma signaling (AID 588537; active means well fitted inhibition curve with a large enough effect in the signal ratio, with a control signal flat, not every such curve was filed as active; the % refers to the signal ratio;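 further: reporter cells co-stimulated with 50 nM rosiglitazone agonist during compound treatment; % of control where 0% means no effect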); conditions: HEK293 PPARg-UAS-bla, beta-lactamase ratio, antagonist mode; series mostly up to 76.8 µM
Summary of the method: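 PPAR-gamma-UAS-bla HEK293 cells (3000/well, 1% charcoal/dextran-stripped FBS) were preincubated 6-6.5 h at 37 C, given titrated compounds, then stimulated with 50 nM rosiglitazone for 16 h. Beta-lactamase activity was read with CCF4 dye; IC50 came from Hill fits.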

[5] = molecular target: Vitamin D3 receptor (Homo sapiens) (UniProt P11473); assay: qHTS assay for small molecule antagonists of vitamin D receptor signaling (AID 588541; calls by dose curve;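 further: receptor activated by calcitriol during compound treatment; on the % scale 0 is the no-effect control and ±100 the full control effect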); conditions: HEK293T VDR-UAS-bla, beta-lactamase ratio, antagonist mode; series mostly up to 76.7 µM
Chain of Vitamin D3 receptor (Homo sapiens) (P11473 whole entry, looked up): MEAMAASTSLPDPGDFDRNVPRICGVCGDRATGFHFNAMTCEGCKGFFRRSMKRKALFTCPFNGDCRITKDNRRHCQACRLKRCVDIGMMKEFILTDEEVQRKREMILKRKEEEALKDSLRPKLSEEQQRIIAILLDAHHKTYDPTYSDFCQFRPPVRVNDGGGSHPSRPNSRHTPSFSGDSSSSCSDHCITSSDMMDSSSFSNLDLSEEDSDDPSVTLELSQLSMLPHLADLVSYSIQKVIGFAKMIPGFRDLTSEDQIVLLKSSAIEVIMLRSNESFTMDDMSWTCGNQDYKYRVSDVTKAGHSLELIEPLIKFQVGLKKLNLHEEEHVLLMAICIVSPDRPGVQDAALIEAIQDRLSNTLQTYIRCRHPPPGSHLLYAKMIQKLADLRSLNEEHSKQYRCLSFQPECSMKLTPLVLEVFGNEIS
Summary of the method: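 VDR-UAS-bla HEK293T cells (2000/well, 2% charcoal-stripped FBS) were treated with titrated compounds plus 1-alpha,25-dihydroxyvitamin D3 (50 nM or 3 nM final) for 16 h at 37 C. CCF4 beta-lactamase fluorescence was read; Hill fits gave IC50.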

[6] = molecular target: Vitamin D3 receptor (Homo sapiens) (UniProt P11473); assay: qHTS assay for small molecule agonists of vitamin D receptor signaling (AID 588543; calls by dose curve;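 further: 0% = DMSO basal and 100% = reference agonist control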); conditions: HEK293T VDR-UAS-bla, beta-lactamase ratio, 16 h; series mostly up to 76.8 µM
Summary of the method: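 qHTS in agonist mode: compound titrations stimulate a VDR-driven β-lactamase reporter in HEK293T cells over 16 h at 37 °C. Response normalized to 50 nM 1α,25-dihydroxyvitamin D3 = 100%, DMSO = 0%; Hill fitting gives EC50 and maximal response.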

[7] = qHTS assay for small molecule agonists of retinoid X receptor alpha signaling (AID 588544; calls by dose curve;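 on activation: 0% = DMSO basal wells and 100% = reference agonist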); conditions: HEK293T RXRa-UAS-bla, beta-lactamase reporter, 18 h; 530 nm emission
[8] = molecular target: Retinoic acid receptor RXR-alpha (Homo sapiens) (UniProt P19793); assay: as above; conditions: HEK293T RXRa-UAS-bla, beta-lactamase reporter, 18 h; series mostly up to 76.7 µM
Chain of Retinoic acid receptor RXR-alpha (Homo sapiens) (P19793 whole entry, looked up): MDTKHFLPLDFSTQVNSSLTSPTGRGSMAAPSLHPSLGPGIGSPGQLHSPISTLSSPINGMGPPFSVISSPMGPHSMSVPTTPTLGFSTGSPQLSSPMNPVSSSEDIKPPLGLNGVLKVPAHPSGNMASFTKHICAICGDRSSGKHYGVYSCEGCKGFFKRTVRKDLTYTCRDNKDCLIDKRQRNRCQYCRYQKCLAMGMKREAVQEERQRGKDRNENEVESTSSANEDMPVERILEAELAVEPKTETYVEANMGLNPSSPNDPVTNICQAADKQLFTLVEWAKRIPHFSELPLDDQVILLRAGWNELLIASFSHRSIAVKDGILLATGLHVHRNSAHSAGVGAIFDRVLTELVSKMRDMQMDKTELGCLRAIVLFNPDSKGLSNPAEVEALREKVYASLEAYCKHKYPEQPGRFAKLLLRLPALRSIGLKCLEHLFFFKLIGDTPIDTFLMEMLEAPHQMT

[9] = molecular target: Thyroid hormone receptor beta (Homo sapiens) (UniProt P10828); assay: qHTS assay for small molecule agonists of thyroid hormone receptor beta signaling (AID 588545; calls by dose curve;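 further: 0% = DMSO only and 100% = 10 nM T3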); conditions: TR-UAS-bla GripTite HEK 293, beta-lactamase ratio, agonist mode, 18 h; series mostly up to 76.7 µM
Chain of Thyroid hormone receptor beta (Homo sapiens) (P10828 whole entry, looked up): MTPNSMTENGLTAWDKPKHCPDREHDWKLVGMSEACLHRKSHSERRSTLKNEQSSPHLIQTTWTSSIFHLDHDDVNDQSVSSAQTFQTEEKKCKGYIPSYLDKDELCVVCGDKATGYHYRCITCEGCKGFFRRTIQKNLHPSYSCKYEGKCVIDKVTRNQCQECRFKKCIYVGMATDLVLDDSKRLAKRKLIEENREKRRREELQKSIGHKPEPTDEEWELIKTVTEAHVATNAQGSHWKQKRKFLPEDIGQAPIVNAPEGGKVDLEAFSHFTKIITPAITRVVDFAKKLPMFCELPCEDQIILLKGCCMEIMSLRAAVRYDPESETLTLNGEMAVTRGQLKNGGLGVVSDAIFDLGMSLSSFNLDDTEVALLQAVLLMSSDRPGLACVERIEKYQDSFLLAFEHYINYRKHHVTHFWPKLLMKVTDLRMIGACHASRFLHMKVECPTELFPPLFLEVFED
Summary of the method: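 Efficacy and EC50 values derive from Hill fits of qHTS titration data, normalized to 10 nM T3 and DMSO-only wells. HEK 293 reporter cells were stimulated for 18 hrs at 37 C, with beta-lactamase activity measured by CCF4 fluorescence.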

[10] = qHTS assay for small molecule antagonists of retinoid X receptor alpha signaling (AID 588546; active means well fitted inhibition curve with a large enough effect in the signal ratio, with a control signal flat, not every such curve was filed as active; the % refers to the signal ratio;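 further: cells stimulated with 9-cis-retinoic acid as agonist; on the % scale 0 is the no-effect control and ±100 the full control effect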); conditions: HEK293T RXRa-UAS-bla, beta-lactamase ratio, antagonist mode; measured here: W530 green channel, cytotoxicity proxy
Summary of the method: (§1)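 Beta-lactamase reporter inhibition, read as CCF4 fluorescence ratio (ex 405, em 460/530 nm) after 2 h at RT. HEK293T UAS-bla cells, 2500/well, were stimulated with 9-cis-RA at 500 or 100 nM final alongside test compound for 18 h at 37 C.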

[11] = molecular target: Retinoic acid receptor RXR-alpha (Homo sapiens) (UniProt P19793); assay: as above; conditions: HEK293T RXRa-UAS-bla, beta-lactamase ratio, antagonist mode
Summary of the method: as §1

[12] = qHTS assay for environmental chemicals that activate the Aryl hydrocarbon Receptor (AhR) signaling pathway (AID 651777); conditions: 1A2-DRE human hepatoma cells, luciferase, 24 h; activation: stronger effect = higher value; further: % of control where 0% means no effect; nearly all actives have a fitted effect of over 15% in size
Summary of the method: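 Reporter gene assay: hepatoma cells with DRE/CYP1A2-luciferase, 24 hr compound incubation at 37 C, 5% CO2, luminescence after One-Glo (30 min, RT).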

[13] = molecular target: Peroxisome proliferator-activated receptor alpha (Homo sapiens) (UniProt Q07869); assay: qHTS assay for small molecule agonists of the peroxisome proliferator-activated receptor alpha (PPARalpha) signaling pathway (AID 651778); conditions: PathHunter PPARalpha complementation, chemiluminescence, 6 h; max response: stronger effect = higher value; further: % of control where 0% means no effect
Chain of Peroxisome proliferator-activated receptor alpha (Homo sapiens) (Q07869 whole entry, looked up): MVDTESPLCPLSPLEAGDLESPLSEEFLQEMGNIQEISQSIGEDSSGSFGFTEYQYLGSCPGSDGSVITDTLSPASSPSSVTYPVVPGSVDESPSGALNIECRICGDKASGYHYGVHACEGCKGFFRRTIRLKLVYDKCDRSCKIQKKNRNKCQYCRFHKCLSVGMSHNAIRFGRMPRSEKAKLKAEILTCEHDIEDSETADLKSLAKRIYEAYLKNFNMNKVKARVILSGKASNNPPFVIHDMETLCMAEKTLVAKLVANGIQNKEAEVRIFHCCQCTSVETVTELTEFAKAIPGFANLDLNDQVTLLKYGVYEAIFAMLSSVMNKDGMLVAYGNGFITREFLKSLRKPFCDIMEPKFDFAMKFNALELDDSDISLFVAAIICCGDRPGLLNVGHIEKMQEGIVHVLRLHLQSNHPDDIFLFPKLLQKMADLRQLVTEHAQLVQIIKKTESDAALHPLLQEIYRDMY
Summary of the method: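 Cells plated at 2,000/well and held overnight at 37 C, 5% CO2, then compound added by pin tool for 6 hr; after PathHunter detection reagent and 60 min at room temperature, chemiluminescence from enzyme complementation was read.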

[14] = qHTS assay for small molecule agonists of the antioxidant response element (ARE) signaling pathway measured by Nrf2-dependant transcriptional activity (AID 720636; active means well fitted curve in the direction sought with a large enough effect in the repeat runs; an effect the other way counts as inactive or inconclusive;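 further: HepG2 cells with an ARE-driven luciferase reporter; % of control where 0% means no effect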); conditions: ARE-luc HepG2, Nrf2 luciferase reporter, 16 h; series mostly up to 92.4 µM
Summary of the method: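 Nrf2-dependent transcription is measured in ARE-luc HepG2 cells: compound is applied for 16 hr at 37 C after a 6 hr attachment period, and luciferase activity is quantified by luminescence using ONE-Glo.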

[15] = qHTS assay for cell viability of HEK293 cells (AID 743288); conditions: ATP luminescence (CellTiter-Glo), 18 h; max response: stronger effect = lower value; further: on the % scale 0 is the no-effect control and ±100 the full control effect; nearly all actives have a fitted effect of over 50% in size
Summary of the method: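 The Tox21 protocol used parental HEK293 cells treated for 18 h at 37 C with compounds delivered by pintool; ATP-coupled luminescence after 30 min at room temperature gave viability.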

[16] = qHTS assay for cell viability of the p53RE-bla HCT-116 cell line (AID 743292); conditions: p53RE-bla HCT-116 viability, ATP luminescence, 16 h; series mostly up to 95 µM; further: on the % scale 0 is the no-effect control and ±100 the full control effect; nearly all actives have a fitted effect of over 55% in size
Summary of the method: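 ATP-based luminescence, 16 h compound exposure at 37 C, p53RE-bla HCT-116 cells at 4,000/well.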

[17] = molecular target: Nuclear receptor subfamily 1 group I member 2 (Rattus norvegicus) (UniProt Q9R1A7); assay: qHTS assay for small molecule activators of the rat pregnane X receptor (rPXR) signaling pathway (AID 651751; call rule not given here; further: 0% is about no effect); conditions: rPXR reporter cells, luciferase (One-Glo), 24 h
Chain of Nuclear receptor subfamily 1 group I member 2 (Rattus norvegicus) (Q9R1A7 whole entry, looked up): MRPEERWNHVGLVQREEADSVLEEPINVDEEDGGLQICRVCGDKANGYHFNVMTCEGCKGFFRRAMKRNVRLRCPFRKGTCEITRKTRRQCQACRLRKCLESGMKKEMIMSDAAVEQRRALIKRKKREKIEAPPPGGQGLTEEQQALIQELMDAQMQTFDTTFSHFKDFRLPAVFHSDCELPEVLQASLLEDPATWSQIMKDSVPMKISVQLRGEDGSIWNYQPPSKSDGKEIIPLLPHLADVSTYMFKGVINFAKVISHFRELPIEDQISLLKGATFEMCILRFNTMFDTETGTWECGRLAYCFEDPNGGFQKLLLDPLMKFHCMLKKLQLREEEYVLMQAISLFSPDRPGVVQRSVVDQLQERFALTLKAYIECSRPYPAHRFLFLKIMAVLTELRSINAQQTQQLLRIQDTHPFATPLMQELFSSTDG

[18] = qHTS assay for small molecule activators of the p53 signaling pathway (AID 651743; active means well fitted activation curve with a large enough effect in the signal ratio, not every such curve was filed as active; the % refers to the signal ratio; further: % of control where 0% means no effect); conditions: HCT-116 p53RE-bla, beta-lactamase FRET ratio, 16 h; activation: stronger effect = higher value
Summary of the method: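 p53RE-bla HCT-116 cells with a stably integrated beta-lactamase reporter under p53 response elements were plated, rested 5 hours at 37 C/5% CO2, then exposed to compounds in DMSO for 16 hours at 37 C. LiveBLAzer B/G FRET substrate was read after 2 hours at room temperature.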

[19] = qHTS assay for small molecule agonists of the antioxidant response element (ARE) signaling pathway measured by Nrf2-dependant transcriptional activity - cell viability counter screen (AID 720653; active means well fitted curve in the direction sought with a large enough effect in the repeat runs; an effect the other way counts as inactive or inconclusive; further: on the % scale 0 is the no-effect control and ±100 the full control effect); conditions: ARE-bla HepG2 viability, CellTiter-Glo ATP luminescence, 16 h; max response: stronger effect = lower value
Summary of the method: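 ARE-bla HepG2 cells (2,000/well) rested 5 hrs at 37C/5% CO2, then exposed to compounds in DMSO for 16 hrs. Viability was read in the same wells as intracellular ATP by luminescence, 30 min at room temperature after reagent addition.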

[20] = qHTS assay for small molecule activators of the human pregnane X receptor (PXR) signaling pathway (AID 720659; call rule not given here; further: 0% is about no effect); conditions: DPX-2 HepG2 CYP3A4-luciferase, 24 h; series mostly up to 92.3 µM

CC(C)(N=C=O)c1cccc(C(C)(C)N=C=O)c1
inactive: activation [1] 9.9% | outcome [3] | Potency [4] | Potency [5] | outcome [6] | Potency [8] | Potency [9] | max response [11] -29.1% | activation [12] 0.551% | max response [13] -1.39% | Potency [14] | max response [15] -12% | Potency [16] | max response [17] 4.49%
9.94%: max response [2]
-4.03%: max response [10]
8.92%: max response [7]

C=C(C)C(=O)OCCC[Si](Cl)(Cl)Cl
inactive: outcome [3] | Potency [4] | Potency [5] | Potency [8] | max response [11] 9.64% | activation [18] -1.03% | activation [12] -0.113% | max response [13] 0.0328% | Potency [14] | max response [19] -17.2% | max response [15] -10.2% | Potency [16] | max response [17] 1.99% | outcome [20]
-12.6%: max response [10]
-12.2%: max response [7]
8.96%: max response [2]

Nc1ccc(Nc2ccccc2)cc1
inactive: outcome [3] | max response [11] -27.9% | activation [12] 5.3% | max response [13] -0.422% | max response [19] 14.3% | max response [15] -17.7% | Potency [16] | max response [17] 8.87%
-6.58%: max response [10]

C=C(C)C(=O)OCCOCCOCCOC(=O)C(=C)C
1.13%: max response [7]
inactive: activation [1] 9.85% | outcome [3] | Potency [4] | Potency [5] | outcome [6] | Potency [8] | Potency [9] | max response [11] 4.6% | activation [18] -4.46% | activation [12] -1.22% | max response [13] -0.929% | Potency [14] | max response [19] -16.9% | max response [15] -8.3% | Potency [16] | max response [17] -0.564% | outcome [20]
3.38%: max response [10]

C=CCOc1nc(OCC=C)nc(OCC=C)n1
-0.634%: max response [7]
-8.71%: max response [10]
inactive: activation [1] -1.63% | outcome [3] | Potency [5] | outcome [6] | Potency [8] | Potency [9] | activation [12] 5.16% | max response [13] -2.18% | Potency [14] | max response [19] 1.36% | max response [15] -0.661% | Potency [16] | max response [17] -0.162%
15.5%: max response [2]

COC(=O)c1ccc(CNS(C)(=O)=O)cc1S(=O)(=O)NC(=O)Nc1nc(OC)cc(OC)n1
-12.9%: max response [10]
10.6%: max response [7]
inactive: activation [1] -4.55% | Potency [4] | Potency [5] | outcome [6] | Potency [8] | Potency [9] | activation [18] -5.96% | activation [12] -2.23% | Potency [14] | max response [19] 12.1% | max response [15] 10.3% | max response [17] -5.5% | outcome [20]

Oc1ccc(Nc2ccccc2)cc1
inactive: activation [1] -7.61% | outcome [6] | Potency [9] | activation [18] 16.3% | activation [12] -0.687% | max response [13] -0.779% | Potency [14] | max response [19] -6.61% | max response [15] -10.5% | Potency [16] | max response [17] 0.0407% | outcome [20]

CCCCCOC(=O)COc1cc(N2C(=O)C3=C(CCCC3)C2=O)c(F)cc1Cl
inactive: activation [1] 3.85% | outcome [6] | Potency [9] | activation [12] 0.703% | max response [13] 1.28% | max response [19] 8.37% | max response [15] 4.43% | max response [17] 4.68% | outcome [20]

CS(=O)(=O)c1ccc(Cl)cc1
0.314%: max response [7]
-4.7%: max response [10]
15.6%: max response [2]
inactive: Potency [5] | outcome [6] | Potency [8] | Potency [9] | activation [12] 0.81% | max response [13] -0.188% | Potency [14] | max response [15] -17.3% | Potency [16] | max response [17] 3.76% | outcome [20]
